From PubChem BioAssay (NCATS)
Results filed as inconclusive are left out. Values without a mark were called inactive. Calls of active or inactive are those of the source. Calls come from the whole dose curve; as a rule, active = well fitted cell-killing curve with a large enough effect; inconclusive = small, poorly fitted or top-dose-only effect; inactive = flat fitted curve, though single readings scatter.

assay: Cell Viability - NIH 3T3 (AID 541); conditions: NIH 3T3 cell viability, qHTS; activity change, negative = cytotoxicity: at 92.2 µM (top of the series); note: nearly all actives have a fitted effect of over 25% in size;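 for activity change, negative = cytotoxicity: plate controls were DMSO alone for no effect and tamoxifen positive control for full effect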
Source text: NIH Chemical Genomics Center [NCGC]
NIH Molecular Libraries Screening Centers Network [MLSCN]
National Institutes of Environmental Health Sciences [NIEHS]
National Toxicology Program [NTP]
We have developed a 1536-well cell-based assay for quantitative high throughput screening (qHTS) against a number of cell lines to determine in vitro cytotoxicity of small molecules. This particular assay uses the NIH 3T3 fibroblast cell line which is established from NIH Swiss mouse embryo.
NCGC Assay Protocol Summary:
The CellTiter-Glo luminescent cell viability assay (Promega) is a homogeneous method to measure the number of viable cells in culture. The end point readout of this assay is based on quantitation of intracellular ATP, an indicator of metabolic activity, using the luciferase reaction. Luciferase catalyzes the oxidation of beetle Luciferin to oxyluciferin and light in the presence of ATP. The luminescent signal is proportional to amount of ATP present.
Using the CellTiter-Glo luminescent cell viability assay, the amount of cellular ATP was measured in the NIH 3T3 cell line with complete culture medium following compound treatment for 40 hours. The assay was performed in opaque white Kalypsys 1536-well plates. In the screen, tamoxifen and doxorubicin were used as positive controls. Library compounds were measured for their ability to cause acute toxicity in the cell line, as reflected by a decrease in intracellular ATP levels, in a concentration-dependent manner. […] AC50 values were determined from concentration-response data modeled with the standard Hill equation.
qHTS protocol for CellTiter Glo NIH 3T3 cellular assay
[Step] [Parameter] [Value] [Description]
1. Reagent; 5 uL; 1000 NIH 3T3 cells/well
2. Time; 5 hr; 37 °C incubation
4. Controls; 23 nL; Tamoxifen 0.34 uM to 100 uM & Doxorubicin 0.02 nM to 100 uM
5. Time; 40 hr; 37 °C incubation
6. Reagent; 5 uL; CellTiter Glo reagent
7. Time; 20 min; Room Temperature
8. Detection; Luminescence; Viewlux plate reader
Keywords: cell viability, cytotoxicity, NIH 3T3 cell line, luminescence, NTPHTS, NTPHTS_NCGC, NIEHS, EPA, DSSTox, MLSMR, MLSCN, NIH Roadmap, qHTS, NCGC
Potency is the fitted concentration of half-maximal effect.

SMILES	activity change, negative = cytotoxicity	Potency
CCCCCCN	-9.38%	
C/C=C/C=C/C=O	-142% (active)	
C1CCCNCC1	-12.5%	
Cc1c(N)cccc1Cl	-0.783%	
C=CC1CO1 (stereo not given)	-8.56%	
CCc1ccc(C(c2ccc(CC)cc2)C(Cl)Cl)cc1	-11.4%	
O=C(OCc1ccccc1)c1ccccc1O	-9.56%	
Cc1c(C(=O)O)c(O)cc2c1C(=O)c1c(O)c([C@H]3O[C@H](CO)[C@@H](O)[C@H](O)[C@H]3O)c(O)c(O)c1C2=O	-80.4% (active)	
CCCCOC(=O)COc1ccc(Cl)cc1Cl	1.3%	
Cc1ccc(C(=O)O)cc1[N+](=O)[O-]	-13.4%	
COc1ccc([N+](=O)[O-])cc1N	-29.6%	
Cc1c2ccccc2c(C)c2c1ccc1ccccc12	-137% (active)	
Brc1ccc(-c2ccccc2)cc1	-9.21%	
Clc1nc2ccccc2nc1Cl	-143% (active)	
Oc1ccc(O)c2c(O)cccc12	-29%	
c1c[nH]cn1	-10%	
O=C=Nc1ccc(Cl)c(Cl)c1	-122% (active)	
c1ccc(COCc2ccccc2)cc1	-5.87%	
Nc1ccc(N)c(Cl)c1		31.6 µM (active)
NC(=O)c1ccc([N+](=O)[O-])cc1	-5.57%	

SMILES	activity change, negative = cytotoxicity	Potency
c1ccc(SCCSc2ccccc2)cc1	-5.55%	
O=C(O)c1cc(N=Nc2ccc([N+](=O)[O-])cc2)ccc1O	-24.1%	
CCC(Cl)CC(Cl)C(Cl)C(Cl)C(Cl)C(C)Cl (stereo not given)	-16.5%	
CC(=O)CC(=O)Nc1ccccc1	-3.89%	
CC/C=C/C/C=C/C/C=C/CCCCCCCC(=O)OCC	-19.6%	
CCCCC(CC)COCCCN (stereo not given)	-23.1%	
CC(=O)Nc1cccc(C)c1	-12.7%	
Nc1cc(C(=O)O)c(O)c(S(=O)(=O)O)c1	-24.6%	
C[Si](C)(C)Cl	-21.3%	
O=C(O)c1ccc([N+](=O)[O-])cc1	3.22%	
O=[N+]([O-])c1ccccc1Nc1ccccc1	-20.1%	
c1ccc(Nc2cccc3ccccc23)cc1	-22.5%	
CCCCCCCCC1CO1 (stereo not given)	-9.26%	
O=[N+]([O-])c1cc(Cl)c(Cl)c(Cl)c1Cl		7.94 µM (active)
O=c1[nH]ncc2ccccc12	-142% (active)	
C=C(C#N)C(=O)OCC	-117% (active)	
O=[N+]([O-])c1cccc(I)c1	-7.89%	
O=Nc1ccc(Nc2ccccc2)cc1		31.6 µM (active)
CCOc1ccc2nc(N)sc2c1	-15.3%	
Oc1cc(Cl)cc(Cl)c1Cl	-14.4%	
